This is an account of results in ChEMBL document CHEMBL1961873, “Compounds: GSK PKIS; Assays: Nanosyn kinase panel” (2012).

For assay [1], the target named is Calcium/calmodulin-dependent protein kinase type II subunit alpha (Homo sapiens) (UniProt Q9UQM7). Particulars: at 1 µM.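 Further: reported value is a mean percent inhibition of CAMK2A.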
In assay [2] the target is Calcium/calmodulin-dependent protein kinase type II subunit delta (Homo sapiens) (UniProt Q13557). Particulars: at 0.1 µM.
Assay [3] shares this target. The note with it: at 1 µM.
In assay [4] the target is T1, Calcium/calmodulin-dependent protein kinase type IV (Homo sapiens) (UniProt Q16566).
T1 sequence (whole entry): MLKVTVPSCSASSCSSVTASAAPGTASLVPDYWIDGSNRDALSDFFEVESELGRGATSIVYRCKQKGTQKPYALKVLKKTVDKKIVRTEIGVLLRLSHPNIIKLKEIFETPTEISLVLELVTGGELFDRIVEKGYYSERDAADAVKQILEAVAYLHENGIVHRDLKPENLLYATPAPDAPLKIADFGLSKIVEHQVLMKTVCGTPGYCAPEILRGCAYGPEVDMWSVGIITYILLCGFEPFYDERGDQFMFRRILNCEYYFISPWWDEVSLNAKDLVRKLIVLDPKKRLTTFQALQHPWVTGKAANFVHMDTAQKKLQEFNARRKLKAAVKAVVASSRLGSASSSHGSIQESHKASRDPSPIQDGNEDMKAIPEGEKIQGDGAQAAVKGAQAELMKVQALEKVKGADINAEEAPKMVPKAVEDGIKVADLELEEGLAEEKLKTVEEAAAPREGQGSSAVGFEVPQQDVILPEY
Particulars: at 0.1 µM.

Assay [5] addresses T1, Calcium/calmodulin-dependent protein kinase type IV (Homo sapiens). Particulars: at 1 µM.
Assay [6] deals with T2, Serine/threonine-protein kinase Chk1 (Homo sapiens) (UniProt O14757).
T2 sequence (whole entry): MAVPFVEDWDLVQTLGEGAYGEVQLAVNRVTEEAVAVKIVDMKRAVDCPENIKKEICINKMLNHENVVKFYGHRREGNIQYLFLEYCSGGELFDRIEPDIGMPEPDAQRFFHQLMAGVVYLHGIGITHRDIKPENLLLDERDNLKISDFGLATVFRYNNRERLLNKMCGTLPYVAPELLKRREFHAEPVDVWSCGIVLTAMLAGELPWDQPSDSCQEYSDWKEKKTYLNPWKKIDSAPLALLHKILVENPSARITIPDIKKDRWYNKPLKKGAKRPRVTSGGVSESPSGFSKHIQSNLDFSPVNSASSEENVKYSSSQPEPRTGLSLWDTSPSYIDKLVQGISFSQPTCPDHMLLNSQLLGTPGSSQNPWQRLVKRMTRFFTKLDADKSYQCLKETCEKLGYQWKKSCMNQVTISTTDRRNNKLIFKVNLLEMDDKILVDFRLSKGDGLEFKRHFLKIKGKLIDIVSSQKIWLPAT
Particulars: at 0.1 µM.

For assay [7], the target named is T2, Serine/threonine-protein kinase Chk1 (Homo sapiens). Particulars: at 1 µM.
In assay [8] the target is Serine/threonine-protein kinase Chk2 (Homo sapiens) (UniProt O96017). Particulars: at 0.1 µM.
Assay [9] shares this target. Particulars: at 1 µM.
For assay [10], the target named is Death-associated protein kinase 1 (Homo sapiens) (UniProt P53355). Particulars: at 0.1 µM.
Death-associated protein kinase 1 (Homo sapiens), sequence (P53355 whole entry, looked up): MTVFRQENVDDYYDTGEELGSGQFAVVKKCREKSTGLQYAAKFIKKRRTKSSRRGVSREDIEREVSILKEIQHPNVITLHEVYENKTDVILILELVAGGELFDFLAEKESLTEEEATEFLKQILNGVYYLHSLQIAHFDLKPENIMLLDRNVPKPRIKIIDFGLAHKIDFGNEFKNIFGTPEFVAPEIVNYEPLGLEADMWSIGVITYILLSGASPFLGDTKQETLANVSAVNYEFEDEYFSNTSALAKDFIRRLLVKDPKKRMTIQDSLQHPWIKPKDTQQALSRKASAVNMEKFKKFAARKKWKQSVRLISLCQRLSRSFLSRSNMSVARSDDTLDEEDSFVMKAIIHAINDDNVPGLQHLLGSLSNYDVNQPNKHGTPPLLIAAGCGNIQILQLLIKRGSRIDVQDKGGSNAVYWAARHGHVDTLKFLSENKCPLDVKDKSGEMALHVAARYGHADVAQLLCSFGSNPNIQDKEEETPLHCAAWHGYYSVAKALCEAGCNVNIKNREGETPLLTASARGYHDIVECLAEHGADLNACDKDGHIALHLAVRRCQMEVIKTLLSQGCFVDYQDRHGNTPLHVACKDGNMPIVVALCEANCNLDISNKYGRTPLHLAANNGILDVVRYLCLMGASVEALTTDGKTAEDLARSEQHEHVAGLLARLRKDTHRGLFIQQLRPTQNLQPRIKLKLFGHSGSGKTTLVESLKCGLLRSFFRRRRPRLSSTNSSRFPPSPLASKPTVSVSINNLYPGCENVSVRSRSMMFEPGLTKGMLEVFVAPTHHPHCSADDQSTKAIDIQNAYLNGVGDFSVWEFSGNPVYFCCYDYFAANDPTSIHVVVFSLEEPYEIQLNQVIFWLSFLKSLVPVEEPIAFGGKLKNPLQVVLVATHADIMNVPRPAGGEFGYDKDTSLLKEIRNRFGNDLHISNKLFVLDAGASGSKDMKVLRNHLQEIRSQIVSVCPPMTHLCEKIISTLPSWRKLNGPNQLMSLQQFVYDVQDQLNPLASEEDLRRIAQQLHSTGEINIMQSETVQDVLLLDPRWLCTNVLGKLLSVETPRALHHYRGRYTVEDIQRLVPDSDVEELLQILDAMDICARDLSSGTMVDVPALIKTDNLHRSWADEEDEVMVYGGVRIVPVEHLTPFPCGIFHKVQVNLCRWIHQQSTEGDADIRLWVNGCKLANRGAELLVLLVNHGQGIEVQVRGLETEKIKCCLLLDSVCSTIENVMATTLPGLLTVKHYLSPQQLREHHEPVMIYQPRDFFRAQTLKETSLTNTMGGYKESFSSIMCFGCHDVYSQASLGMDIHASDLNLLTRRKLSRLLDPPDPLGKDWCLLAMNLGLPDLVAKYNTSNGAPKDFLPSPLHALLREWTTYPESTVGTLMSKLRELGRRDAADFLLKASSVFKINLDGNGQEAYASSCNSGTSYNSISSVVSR
For assay [11] the target is unchanged. Particulars: at 1 µM.
The target in assay [12] is T3, Serine/threonine-protein kinase DCLK2 (Homo sapiens) (UniProt Q8N568).
T3 sequence (whole entry): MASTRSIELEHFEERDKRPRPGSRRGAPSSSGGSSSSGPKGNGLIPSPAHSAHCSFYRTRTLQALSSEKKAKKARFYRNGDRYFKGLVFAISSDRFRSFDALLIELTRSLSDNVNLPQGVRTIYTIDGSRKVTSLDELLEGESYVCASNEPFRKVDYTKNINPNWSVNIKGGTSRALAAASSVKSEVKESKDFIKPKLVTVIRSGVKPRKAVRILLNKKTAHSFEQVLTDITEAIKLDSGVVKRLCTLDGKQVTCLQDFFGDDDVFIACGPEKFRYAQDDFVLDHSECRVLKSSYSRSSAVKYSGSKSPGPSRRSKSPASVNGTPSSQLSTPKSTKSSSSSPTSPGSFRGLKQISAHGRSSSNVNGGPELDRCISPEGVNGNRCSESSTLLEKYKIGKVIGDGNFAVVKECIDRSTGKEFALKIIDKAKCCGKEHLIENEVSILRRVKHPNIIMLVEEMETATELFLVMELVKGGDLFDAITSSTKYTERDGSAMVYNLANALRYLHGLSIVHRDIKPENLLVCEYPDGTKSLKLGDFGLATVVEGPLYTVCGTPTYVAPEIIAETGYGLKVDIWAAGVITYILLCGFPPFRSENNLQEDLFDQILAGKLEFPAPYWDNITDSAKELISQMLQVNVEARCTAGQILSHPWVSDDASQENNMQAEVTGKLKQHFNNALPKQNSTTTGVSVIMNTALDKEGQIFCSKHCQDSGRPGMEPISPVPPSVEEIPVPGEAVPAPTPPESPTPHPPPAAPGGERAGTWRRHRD
The note with it: at 1 µM.

In assay [13] the target is MAP kinase-activated protein kinase 2 (Homo sapiens) (UniProt P49137). The note with it: at 0.1 µM.
MAP kinase-activated protein kinase 2 (Homo sapiens), sequence (P49137 whole entry, looked up): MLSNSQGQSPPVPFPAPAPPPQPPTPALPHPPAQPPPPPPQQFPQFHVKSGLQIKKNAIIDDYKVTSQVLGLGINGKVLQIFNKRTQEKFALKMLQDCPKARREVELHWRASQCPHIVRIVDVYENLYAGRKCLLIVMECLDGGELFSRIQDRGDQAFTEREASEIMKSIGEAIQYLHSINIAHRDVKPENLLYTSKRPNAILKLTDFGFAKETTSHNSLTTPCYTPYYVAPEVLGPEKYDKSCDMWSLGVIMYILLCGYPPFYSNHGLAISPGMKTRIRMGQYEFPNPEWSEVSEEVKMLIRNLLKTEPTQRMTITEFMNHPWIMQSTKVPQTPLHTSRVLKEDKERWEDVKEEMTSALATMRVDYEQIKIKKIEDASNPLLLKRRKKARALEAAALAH
For assay [14] the target is unchanged. The note with it: at 1 µM.
Assay [15] has as its target MAP kinase-activated protein kinase 3 (Homo sapiens) (UniProt Q16644). The note with it: at 0.1 µM.
For assay [16] the target is unchanged. The note with it: at 1 µM.
The target of assay [17] is Serine/threonine-protein kinase MARK1 (Homo sapiens) (UniProt Q9P0L2). Particulars: at 0.1 µM.
Serine/threonine-protein kinase MARK1 (Homo sapiens), sequence (Q9P0L2 whole entry, looked up): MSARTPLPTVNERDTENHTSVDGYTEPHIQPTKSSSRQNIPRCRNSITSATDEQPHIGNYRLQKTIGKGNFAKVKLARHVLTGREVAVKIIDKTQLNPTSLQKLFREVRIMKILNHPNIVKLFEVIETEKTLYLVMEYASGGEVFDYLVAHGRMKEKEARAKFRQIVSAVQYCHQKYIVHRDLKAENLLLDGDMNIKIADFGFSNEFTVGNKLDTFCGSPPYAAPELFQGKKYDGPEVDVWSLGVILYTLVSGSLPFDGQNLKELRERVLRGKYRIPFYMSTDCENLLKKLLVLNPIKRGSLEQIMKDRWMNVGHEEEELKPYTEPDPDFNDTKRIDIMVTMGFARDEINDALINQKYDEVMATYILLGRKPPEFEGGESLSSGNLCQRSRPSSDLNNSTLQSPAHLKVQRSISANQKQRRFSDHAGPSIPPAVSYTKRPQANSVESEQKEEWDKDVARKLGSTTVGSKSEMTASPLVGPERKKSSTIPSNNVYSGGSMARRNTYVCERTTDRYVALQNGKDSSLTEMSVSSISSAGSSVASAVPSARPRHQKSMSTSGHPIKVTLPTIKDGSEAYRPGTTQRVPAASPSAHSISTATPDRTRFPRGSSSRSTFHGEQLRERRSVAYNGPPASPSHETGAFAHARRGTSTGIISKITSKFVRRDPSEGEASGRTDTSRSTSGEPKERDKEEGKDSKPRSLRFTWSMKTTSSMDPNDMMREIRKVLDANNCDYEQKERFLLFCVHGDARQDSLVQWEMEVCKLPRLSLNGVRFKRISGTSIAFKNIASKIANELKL
Assay [18] shares this target. Particulars: at 1 µM.
Assay [19] addresses MAP/microtubule affinity-regulating kinase 3 (Homo sapiens) (UniProt P27448). The note with it: at 0.1 µM.
For assay [20], the target named is T3, Serine/threonine-protein kinase DCLK2 (Homo sapiens). Particulars: at 0.1 µM.

Calcium/calmodulin-dependent protein kinase type II subunit alpha (Homo sapiens), sequence (Q9UQM7 whole entry): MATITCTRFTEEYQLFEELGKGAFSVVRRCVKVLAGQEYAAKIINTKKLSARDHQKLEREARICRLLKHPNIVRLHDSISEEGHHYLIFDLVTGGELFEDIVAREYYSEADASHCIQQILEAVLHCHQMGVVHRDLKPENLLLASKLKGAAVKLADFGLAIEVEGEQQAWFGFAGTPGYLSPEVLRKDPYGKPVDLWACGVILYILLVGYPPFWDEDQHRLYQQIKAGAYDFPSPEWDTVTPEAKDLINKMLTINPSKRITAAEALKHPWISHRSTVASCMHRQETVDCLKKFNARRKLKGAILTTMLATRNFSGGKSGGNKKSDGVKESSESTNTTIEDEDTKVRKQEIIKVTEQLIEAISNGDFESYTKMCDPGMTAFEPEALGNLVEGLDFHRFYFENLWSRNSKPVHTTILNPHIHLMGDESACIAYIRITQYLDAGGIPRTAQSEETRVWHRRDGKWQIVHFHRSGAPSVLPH
MAP kinase-activated protein kinase 3 (Homo sapiens), sequence (Q16644 whole entry, looked up): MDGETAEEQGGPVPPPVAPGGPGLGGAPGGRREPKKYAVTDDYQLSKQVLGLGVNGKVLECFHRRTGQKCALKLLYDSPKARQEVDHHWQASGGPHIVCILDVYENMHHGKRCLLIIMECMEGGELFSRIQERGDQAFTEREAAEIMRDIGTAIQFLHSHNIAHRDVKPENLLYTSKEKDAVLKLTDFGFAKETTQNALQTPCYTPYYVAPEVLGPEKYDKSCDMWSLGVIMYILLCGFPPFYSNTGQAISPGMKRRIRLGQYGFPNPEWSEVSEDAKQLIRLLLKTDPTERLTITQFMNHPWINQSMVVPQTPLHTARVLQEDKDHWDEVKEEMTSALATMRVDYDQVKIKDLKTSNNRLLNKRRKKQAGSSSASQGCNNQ
Calcium/calmodulin-dependent protein kinase type II subunit delta (Homo sapiens), sequence (Q13557 whole entry): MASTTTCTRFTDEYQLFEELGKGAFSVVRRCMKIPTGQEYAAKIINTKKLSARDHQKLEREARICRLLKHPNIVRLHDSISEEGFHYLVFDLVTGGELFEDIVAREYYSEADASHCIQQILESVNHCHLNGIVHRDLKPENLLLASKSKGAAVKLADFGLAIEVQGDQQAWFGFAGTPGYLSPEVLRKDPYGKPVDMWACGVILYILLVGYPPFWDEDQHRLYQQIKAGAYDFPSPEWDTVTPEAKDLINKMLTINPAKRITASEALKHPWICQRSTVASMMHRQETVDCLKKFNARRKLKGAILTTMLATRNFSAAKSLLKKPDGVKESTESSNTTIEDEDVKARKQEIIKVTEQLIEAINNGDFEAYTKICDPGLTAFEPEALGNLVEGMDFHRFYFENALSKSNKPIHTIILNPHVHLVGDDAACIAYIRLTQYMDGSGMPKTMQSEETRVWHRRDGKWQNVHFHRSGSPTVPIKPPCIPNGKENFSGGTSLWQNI
MAP/microtubule affinity-regulating kinase 3 (Homo sapiens), sequence (P27448 whole entry, looked up): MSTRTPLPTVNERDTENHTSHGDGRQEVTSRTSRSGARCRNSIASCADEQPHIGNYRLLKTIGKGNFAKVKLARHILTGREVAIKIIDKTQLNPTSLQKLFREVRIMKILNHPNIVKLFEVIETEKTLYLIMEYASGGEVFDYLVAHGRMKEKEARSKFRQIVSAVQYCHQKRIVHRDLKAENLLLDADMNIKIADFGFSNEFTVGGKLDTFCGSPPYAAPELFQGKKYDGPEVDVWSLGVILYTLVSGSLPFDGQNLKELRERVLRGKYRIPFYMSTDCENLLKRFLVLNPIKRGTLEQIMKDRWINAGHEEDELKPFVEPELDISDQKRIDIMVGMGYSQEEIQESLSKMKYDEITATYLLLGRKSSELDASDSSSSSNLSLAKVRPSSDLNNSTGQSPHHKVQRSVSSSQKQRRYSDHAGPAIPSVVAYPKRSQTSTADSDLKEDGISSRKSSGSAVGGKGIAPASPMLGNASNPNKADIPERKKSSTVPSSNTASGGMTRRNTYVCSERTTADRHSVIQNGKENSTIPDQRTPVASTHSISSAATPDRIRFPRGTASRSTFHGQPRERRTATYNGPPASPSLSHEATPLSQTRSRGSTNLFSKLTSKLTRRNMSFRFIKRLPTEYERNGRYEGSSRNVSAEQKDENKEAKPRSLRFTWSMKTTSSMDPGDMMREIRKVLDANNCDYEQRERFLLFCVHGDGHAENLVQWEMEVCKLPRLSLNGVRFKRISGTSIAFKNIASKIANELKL

Turning to `CCn1c(-c2nonc2N)nc2c(C#CC(C)(C)O)nc(OC[C@@H](N)c3ccccc3)cc21`, the inhibition in assay [1] is 0.34%; in assay [2], -0.01%; in [3], 1.5%; in assay [4] it was 2.61%; in assay [5], 3.39%; in assay [6] it was -5.33%. In addition, the inhibition in [7] was 7.52%; in assay [8] it was -5.8%; in assay [9] it was 1.05%; in assay [10] it was -8.66%; in assay [11], -7.69%; in assay [12] it was 1.63%. The inhibition in [13] was -3.81%; in assay [14], -3.91%; in assay [15] it was -6.12%; in [16], -7.91%; in assay [17] it was 0.67%; in [18], 19.9%. Further, the inhibition in assay [19] was 3.1%.
Take `COc1cc(C)c(NC(=O)CN(C)C)cc1Nc1nc(Nc2cccc(F)c2C(N)=O)c2cc[nH]c2n1`: the inhibition is 8.59% in [1]; 4.57% in [2]; 14.2% in [3]; 9.62% in assay [4]; 40% in assay [5]; -4.03% in assay [6]. In addition, the inhibition in assay [7] was -1.09%; in assay [8], 40.2%; in assay [9], 76.2%; in [10] it was 1.58%; in [11], 35%; in [20], 1.99%. For the same compound, the inhibition is 0.89% in assay [13]; 0.73% in [14]; 3.1% in [15]; 3.56% in [16]; -0.37% in [17]; 1.38% in assay [18]. Besides, the inhibition in assay [19] is -0.27%.
Regarding `O=C1Nc2ccc(C(=O)c3ccco3)cc2C1=Cc1cc(Cl)c(O)c(Cl)c1`, the inhibition in assay [1] stood at 8%; in assay [2] it was 3.46%; in [3] it was 11.4%; in assay [4], 0.35%; in assay [5], 0.09%; in [6], 1.54%. Besides, the inhibition was 5.95% in assay [7]; 2.67% in assay [8]; 12.5% in [9]; -0.53% in assay [10]; 1% in assay [20]; 6.57% in assay [12]. Also, the inhibition is 1.24% in [13]; 0.24% in assay [14]; 3.31% in [15]; 2.14% in [16]; 3.54% in [17]; 14.2% in assay [18]. Besides, the inhibition in [19] is 4.74%.
As for `CCn1c(-c2nonc2N)nc2c(C#CC(C)(C)O)nc(CN3CCCC3)cc21`, the inhibition in assay [1] was 0.03%; in assay [2], -0.33%; in assay [3], 1.82%; in assay [4], -3.55%; in [5] it was 1.55%; in assay [7], -2.45%. For the same compound, the inhibition in [8] is -1.49%; in assay [9], 0.49%; in [10] it was 0.05%; in [11], -0.31%; in assay [20], 6.66%; in [12] it was -1.42%. In addition, the inhibition in [13] is -0.49%; in assay [14] it was -0.42%; in [15] it was -1.48%; in assay [16] it was -0.59%; in [17], 4.99%; in assay [18], 12%. Further, the inhibition in assay [19] turned out to be 4.42%.
With `[O-][S+]1CCN(Cc2ccc(-c3ccc4ncnc(Nc5ccc(OCc6ccccc6)c(F)c5)c4c3)o2)CC1`, the inhibition in assay [1] turned out to be 2.39%; in assay [2], 2.36%; in assay [3], 2.19%; in assay [4], 0.91%; in assay [5], 0.5%; in assay [6], 0.15%. For the same compound, the inhibition in assay [7] is 3.65%; in [8] it was 2.23%; in assay [9], 7.61%; in assay [10] it was 2.43%; in assay [11] it was 3.11%; in [20] it was 1.91%. Also, the inhibition in assay [12] was determined as 3.92%; in [13], 0.41%; in assay [14], 0.42%; in assay [15], 0.85%; in assay [16], 3.94%; in assay [17] it was 1.63%. Also, the inhibition in assay [18] is 2.55%; in assay [19], 2.88%.
In the case of `Fc1cccc(COc2ccc(Nc3ncnc4sc(-c5cccs5)cc34)cc2Cl)c1`, the inhibition is -2.43% in [1]; -0.89% in assay [2]; 1.53% in [3]; -0.72% in [5]; -6.44% in [6]; -5.05% in assay [7]. Besides, the inhibition was -6.31% in assay [8]; -6.27% in assay [9]; -9.21% in assay [10]; -9.5% in [11]; -1.25% in assay [20]; 2.62% in assay [12]. For the same compound, the inhibition was -2.05% in [13]; -2.63% in [14]; -4.76% in [15]; -5.22% in assay [16]; 0.88% in assay [17]; 2.73% in assay [18]. Further, in assay [19], the inhibition was 0.02%.
As for `Fc1cccc(COc2ccc(Nc3ncnc4cc(-c5ccc[nH]5)sc34)cc2Cl)c1`, the inhibition is 0.84% in assay [1]; 1.12% in [2]; 2.72% in assay [3]; 1.44% in [4]; 1.44% in assay [5]; -0.13% in assay [6]. Besides, the inhibition is 3.63% in assay [7]; 0.71% in assay [8]; 3.96% in assay [9]; -1.32% in [10]; -2.65% in assay [11]; -2.61% in assay [20]. Moreover, the inhibition in assay [13] is -0.38%; in [14], -0.64%; in assay [15], 0.31%; in assay [16], -0.26%; in [17], 1.53%; in [18], 2.14%. For the same compound, in [19], the inhibition was -1.42%.
